Screening results (PubChem)
An excerpt weighted towards active compounds, which were near 0.2% of everything screened.
ERp5 inh = inhibitors of ERp5-driven insulin aggregation, primary screen, biochemical, turbidity, absorbance 650 nm, single point | 90 min | 350,000 compounds, 0.05% hits | Protein disulfide-isomerase A6 (Homo sapiens), Q15084 | inhibition, % at 9.99 µM | AID 651711, 2012;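 active = mean replicate inhibition above about 25%, with every replicate also reaching it, limit read from the data, passing the limit was not always enough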
PDI turbidity = inhibitors of human PDI, primary screen, biochemical, turbidity, single point, plate reader; Protein disulfide-isomerase (Homo sapiens), P07237; PDI insulin aggregation turbidity, A650, 90 min; inhibition, % at 10 µM; 350,000 compounds, 0.052% hits;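 active = mean inhibition across replicates of 30% or more, whatever share of single replicates reach that level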
Target sequence (P07237 whole entry, looked up): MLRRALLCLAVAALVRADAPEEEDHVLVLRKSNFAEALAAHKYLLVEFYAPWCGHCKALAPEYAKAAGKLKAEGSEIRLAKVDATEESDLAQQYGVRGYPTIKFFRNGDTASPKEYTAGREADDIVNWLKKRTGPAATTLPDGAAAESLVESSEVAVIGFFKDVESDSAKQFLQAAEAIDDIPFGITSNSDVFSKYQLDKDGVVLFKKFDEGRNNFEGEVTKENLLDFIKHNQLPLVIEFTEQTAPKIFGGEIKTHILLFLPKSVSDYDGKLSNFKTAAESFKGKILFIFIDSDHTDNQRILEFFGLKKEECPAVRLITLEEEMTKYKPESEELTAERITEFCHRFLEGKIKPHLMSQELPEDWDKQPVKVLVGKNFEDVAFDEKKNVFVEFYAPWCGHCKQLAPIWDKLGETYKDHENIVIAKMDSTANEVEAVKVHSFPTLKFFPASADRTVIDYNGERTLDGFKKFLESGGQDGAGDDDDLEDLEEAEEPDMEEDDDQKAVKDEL
PvdQ inh = P. aeruginosa PvdQ acylase inhibitors, primary screen, biochemical, fluorescence, plate reader and imaging, single point; PvdQ acylase [Pseudomonas aeruginosa LESB58]; purified PvdQ acylase; inhibition, % at 10 µM; 340,000 compounds, 0.063% hits; AID 488965, 2010; in the data active = inhibition above about 30%, passing the limit was not always enough;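 also: 0% = vehicle neutral wells and 100% = reference inhibitor wells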
CaV13 ICDI inh = Primary screen for inhibitors of IQ motif and Ca2+-dependent inactivation inhibitor domain binding in CACNA1D, Förster resonance energy transfer in living cells, … | HEK cells, CFP/YFP FRET ICDI-IQ, plate reader, 10 min; percent FRET-ratio fall versus neutral wells | inhibition, % at 12.3 µM | 340,000 compounds, 0.098% hits;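 active = mean replicate inhibition of at least 30% and at least 1% of replicates passing that level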;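 also: 0% = median of the neutral control wells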
The depositor's hits bear a star; . = not tested or not shown; + = active, no number.

SMILES	ERp5 inh	PDI turbidity	PvdQ inh	CaV13 ICDI inh
C[C@@H]1CN([C@@H](C)CO)C(=O)c2cc(C#CC3(O)CCCC3)cnc2O[C@H]1CN(C)C(=O)Cc1cccnc1	28*	.	.	.
C[C@@H]1CN([C@H](C)CO)C(=O)c2cc(C#CCN(C)C)cnc2O[C@@H]1CN(C)Cc1ccc2c(c1)OCO2	-4	.	.	.
CCOC(=O)CCCn1ncn2c(cc3occc32)c1=O	.	5	33*	-9
CC(C)CC#Cc1ccc2c(c1)O[C@@H](CN(C)CC1CCOCC1)[C@H](C)CN([C@H](C)CO)S2(=O)=O	-3	.	.	.
C/C(=C\c1ccccc1)C(=O)N1CCC=CC1=O	-2	.	.	.
NS(=O)(=O)c1cccc(NC(=S)NC(=O)c2cccc([N+](=O)[O-])c2)c1	7	3	0	-7
O=C(Nc1ccc2c(c1)OCCO2)c1ccc(NC(=O)C2CCCO2)cc1 (centres undefined)	.	0	-6	93*
N#C/C(=C\c1ccc(N2CCOCC2)o1)C(=O)NCCc1ccccc1	-2	-4	-5	+
Cc1ccc([C@@H]2CC=C(C(=O)O)[C@H](c3ccc(F)cc3)N2S(=O)(=O)c2ccc(C)cc2)cc1	-4	14	8	-7
O=C1NC[C@H](Cc2ccccc2)N(C[C@H]2CCCN2C[C@H](Cc2ccc(O)cc2)N2C[C@H](Cc3ccc(O)cc3)N(CC3CCCCCC3)C(=O)C2=O)C1=O	1	39*	-8	-6
Cc1ccccc1-n1c(=O)c(C#N)cc2c(=O)n3ccccc3nc21	.	-1	-23	9
C[C@@H]1CN([C@@H](C)CO)S(=O)(=O)c2ccc(C#Cc3cccnc3)cc2O[C@H]1CN(C)C(=O)CN(C)C	54*	.	.	.
C[C@@H]1CN([C@@H](C)CO)C(=O)c2cc(NS(=O)(=O)c3ccccc3)ccc2O[C@H]1CN(C)C(=O)Nc1ccc2c(c1)OCO2	58*	.	.	.
CCC(=O)Nc1ccc2c(c1)OC[C@@H](C)N(C(=O)COC)C[C@@H](C)[C@@H](OC)CN(C)C2=O	-2	.	.	.
CCCN1C[C@H](C)[C@H](OC)CN(C)C(=O)c2ccc(NC(=O)C3CCC3)cc2OC[C@H]1C	-8	.	.	.
CC(=O)Nc1ccc(-c2ccnc3c2CC(C(=O)NCc2cccc(Cl)c2)O3)cc1 (centres undefined)	-3	-18	.	-6
C[C@@H]1CN([C@H](C)CO)C(=O)c2cc(NC(=O)Nc3ccc(F)cc3)ccc2O[C@H]1CN(C)Cc1ccc(-c2ccccc2)cc1	51*	.	.	.
N#C/C(=C\c1ccco1)C(=O)Nc1cccc2ncccc12	1	-2	-4	41*
Cc1c2c(n3c(nc4ccccc43)c1C#N)N(CCN1CCOCC1)CC2	0	2	-16	+
COc1ccc(-c2csc(NC(=O)C3CCN(C(=O)c4ccc(F)cc4)CC3)n2)cc1OC	29*	1	-13	.
C[C@H]1CN([C@@H](C)CO)C(=O)c2cc(-c3cccc(C#N)c3)cnc2O[C@@H]1CN(C)Cc1cncnc1	34*	.	.	.
CC(=O)Oc1ccc(C(=O)Nc2cc(C)on2)cc1	0	2	-13	56*
C[C@@H]1CCCCO[C@@H](CN(C)C)[C@H](C)CN([C@H](C)CO)C(=O)c2cc(NS(=O)(=O)c3ccc(F)cc3)ccc2O1	0	.	.	.
O=C(/C=C/c1ccc(O)cc1)c1ccc(O)cc1O	5	41*	1	-5
C[C@@H]1CN([C@H](C)CO)C(=O)c2cc(C#CC3CC3)cnc2O[C@@H]1CN(C)Cc1ccccc1C(=O)O	11	.	.	.
SMILES	ERp5 inh	PDI turbidity	PvdQ inh	CaV13 ICDI inh
Cn1c(Cc2ccccc2)nnc1SCc1cc(=O)n2ccsc2n1	-7	0	-8	-3
O=C1C2C3c4ccccc4C(c4ccccc43)C2C(=O)N1Cc1ccco1 (centres undefined)	.	11	-24	.
O=C(CC1CC1)N1CC(=O)N2[C@H](CO)[C@@H](c3ccc(C#Cc4ccccc4)cc3)[C@H]2C1	4	.	.	.
CN1CCN(C(=O)C[C@@H]2C[C@@H]3c4cc(NC(=O)C5CCOCC5)ccc4O[C@@H]3[C@H](CO)O2)CC1	37*	.	.	.
C[C@@H]1CCCCO[C@H](CN(C)Cc2ccc(C(F)(F)F)cc2)[C@@H](C)CN([C@@H](C)CO)C(=O)c2cc(NS(=O)(=O)c3ccccc3)ccc2O1	8	.	.	.
COc1ccc(C(=O)Oc2cc(N)n(S(=O)(=O)c3ccccc3)n2)cc1	4	-5	-22	97*
C[C@@H]1CCCCO[C@H](CN(C)C(=O)CCC(F)(F)F)[C@@H](C)CN([C@@H](C)CO)C(=O)c2cc(N(C)C)ccc2O1	-4	.	.	.
COc1ccc(-c2cc3nc(CCl)[nH]c(=O)c3s2)cc1	0	39*	-9	-2
COc1ccccc1OCCC(=O)OCC(=O)c1c(N)n(C)c(=O)n(C)c1=O	-7	11	32*	1
CO[C@H]1CN(C)C(=O)c2cc(NC(=O)C3CC3)ccc2OC[C@H](C)N(C(=O)c2cnccn2)C[C@@H]1C	-3	.	.	.
